# RORgamma inh: blocks mouse ROR gamma transcriptional activity | Drosophila S2 Gal4-RORgamma UAS-luciferase reporter, 20 h | 310,000 compounds, 5.4% hits | Potency, µM (series often up to 53.6 µM), for the others: at the top dose activity change, negative = inhibition, usual class: inhibitors | AID 2551 | P51450; further: nearly all actives have a fitted effect of over 60% in size
# Target sequence (P51450 whole entry, looked up, the tested form may be a part): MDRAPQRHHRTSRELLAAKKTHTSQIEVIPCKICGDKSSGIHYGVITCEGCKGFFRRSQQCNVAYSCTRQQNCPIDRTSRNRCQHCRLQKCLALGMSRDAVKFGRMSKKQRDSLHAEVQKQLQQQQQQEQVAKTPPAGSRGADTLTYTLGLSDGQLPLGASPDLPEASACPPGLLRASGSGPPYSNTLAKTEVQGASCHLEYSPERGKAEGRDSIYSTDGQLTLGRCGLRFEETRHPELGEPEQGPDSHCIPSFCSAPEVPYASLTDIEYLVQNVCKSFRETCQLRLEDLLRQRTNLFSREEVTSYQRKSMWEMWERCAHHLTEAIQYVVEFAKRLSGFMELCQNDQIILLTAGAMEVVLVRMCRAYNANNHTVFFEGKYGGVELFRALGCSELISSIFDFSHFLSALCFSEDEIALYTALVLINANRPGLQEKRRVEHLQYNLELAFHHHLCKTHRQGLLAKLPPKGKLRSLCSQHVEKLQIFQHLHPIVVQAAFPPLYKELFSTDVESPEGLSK
#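 Schneider cells (Drosophila), stable Gal4 DBD–ROR gamma + UAS-luc; 1 hr cmpd preincubation; Cu2+ induction 700 uM final; 20 hr ambient; luminescence.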
# Gal4-VP16 FLuc: inhibits Gal4-VP16 luciferase reporter, ROR gamma counter-screen | 310,000 compounds, 3.5% hits | Drosophila S2 Gal4-VP16 UAS-luciferase, luminescence, 20 h | Potency, µM (top dose mostly 53.6 µM), inactives show top-dose activity, negative = inhibition, most hits filed as inhibitors;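 further: Gal4-VP16 expression switched on by copper sulfate through the metallothionein promoter; nearly all actives have a fitted effect of over 50% in size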
# Luc counter: blocks Kinase-Glo luciferase, a counter-screen artifact. 200,000 compounds, 0.28% hits. Q27757. Kinase-Glo luciferase, ATP luminescence, 8 min. Potency, µM (highest dose often 38.3 µM), for inactives: at the top dose activity change, negative = inhibition, usual class: inhibitors; further: nearly all actives have a fitted effect of over 60% in size
#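 Kinase-Glo luciferase light output from ATP and luciferin was measured with 10 uM ATP, within the enzyme's linear range. Buffer: 50 mM imidazole pH 7.2, 50 mM KCl, 7 mM MgCl2, 0.01% Tween 20, 0.05% BSA; luminescence read after 8 min at ambient temperature.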
# Numbers without * were called inactive; ? = inconclusive; . = not tested or not shown; [ ] = another dose, or the depositor's remark. The list is not random: actives were taken first. Their share in the collection is about 6.2%. The call rests on the fitted dose curve; in most records, active means well fitted curve in the direction sought with a large enough effect; inconclusive means small, poorly fitted or top-dose-only effect, or another doubt; inactive means no such curve, though single readings can be large; an effect the other way counts as inactive or inconclusive. On the % scale 0 is the no-effect control and ±100 the full control effect; potency means the concentration at half of the fitted maximal effect.
SMILES,RORgamma inh,Gal4-VP16 FLuc,Luc counter
Fc1ccc(NC(=S)Nc2ccc(F)c(Cl)c2)cc1Cl,1.78µM*,-22.7%,-2.8%
CCC(=O)c1ccc(OCCSc2ncccn2)cc1,11.2µM*,-6.1%,-3.1%
COc1ccc(CC(=O)N(Cc2ccccc2)c2cccc(C)c2)cc1OC,-18.6%,14.9%,.
O=C(O)c1cc(N=Cc2c(O)c3ccccc3oc2=O)ccc1O,-5.9%,4.0%,.
NS(=O)(=O)c1ccc(-c2ccc(/C=N/NC(=O)c3ccccc3O)o2)cc1,3.55µM*,17.8µM*,.
Cc1ccc(OCC(=O)Nc2sc3c(c2C#N)CC(C)(C)NC3(C)C)cc1,-1.2%,5.5%,-2.4%
NC(=O)CSc1nnc(NC(=O)C23CC4CC(CC(C4)C2)C3)s1,-19.9%,-17.7%,.
Cc1ccc(NC(=O)CSC(N)=O)cc1Cl,-3.2%,?,-0.2%
COc1cc(-c2noc(CCCC(=O)Nc3ccc(C(N)=O)cc3)n2)cc(OC)c1OC,15.1%,?,.
CC1=NN(C(=O)c2cc(C)nn2C)C(O)(C(F)(F)F)C1 (configuration not stated),11.2µM*,?,-1.0%
Cc1c(Cl)cccc1NC(=S)Nn1cnnc1,?,-9.2%,-2.2%
CCNC(=O)n1cc(-n2cncn2)c(-c2ccccc2)n1,1.4%,6.6%,-2.8%
CN(Cc1ccco1)C(=O)Cn1cc(S(=O)(=O)N2CCCC2)c(S(=O)(=O)N2CCCC2)c1,-1.5%,-1.7%,.
COC(=O)C1=NN(C(=O)c2ccc(Br)cc2)C(O)(C(C)(C)C)C1 (configuration not stated),?,?,0.8%
COc1cc(NC(=S)NCC2CCCO2)c(OC)cc1Cl (configuration not stated),10µM*,17.8µM*,-1.6%
O=C(Nc1ccc(NC(=O)C2CC2)cn1)c1ccccc1Cl,?,-3.1%[0.365 µM],-2.5%
Cc1oc(-c2ccccc2F)nc1CS(=O)(=O)CC(=O)NCc1ccccc1Cl,4.4%,-0.6%,.
CCOC(=O)OCC1OC(c2ccccc2)C=CC1Oc1ccc2oc(=O)cc(C)c2c1 (configuration not stated),-2.5%[10 µM],4.6%[10 µM],.
Cn1c(CCN2CCN(c3ccccn3)CC2)nc2cc(NS(=O)(=O)c3ccccc3)ccc21,22.4%,-2.2%,.
CCc1c(C(=O)NNC(=S)NCC(C)C)csc1C,1.78µM*,17.8µM*,1.7%
CN(C)S(=O)(=O)c1ccc(C(=O)Nc2nnc(SCC(=O)NCC3CCCO3)s2)cc1 (configuration not stated),0.1%,1.3%,.
Cc1csc2ncc(C(=O)NCc3ccccn3)c(=O)n12,17.1%,1.3%,2.5%
O=[N+]([O-])c1cccc(C2=N[C@@H](Cc3ccccc3)CO2)c1,18.2%,8.7%,0.0%[39.9 µM]
Cc1cc2cc(CNC(=O)C(C)Oc3ccccc3)ccc2n1C (configuration not stated),20.1%,2.3%,.
CN(C)S(=O)(=O)c1ccc(C(=O)Nc2nnc(-c3ccc4c(c3)CCCC4)o2)cc1,0.126µM*,0.0891µM*,1.5%
SMILES,RORgamma inh,Gal4-VP16 FLuc,Luc counter
C=CCNc1nc(N)c([N+](=O)[O-])c(Nc2ccccc2OC)n1,-17.1%,-0.1%,.
COc1ccc2c(Cl)c(C(=O)N/N=C/c3cccnc3)sc2c1,?,-17.6%,.
O=C(c1ccco1)N1N=C(C2CCCCC2)CC1(O)C(F)(F)F (configuration not stated),8.2%,5.2%,-1.9%
COC(=O)c1cc(C(=O)Nc2nc3ccccc3[nH]2)cc([N+](=O)[O-])c1,1.41µM*,-24.2%,.
CCc1ccc(/C=N/NC(=O)c2ccccn2)cc1,10µM*,?,.
COC(=O)C/C=C\[C@@H](C)[C@@H](/C=N\O[C@@H](C)c1cn([C@H](CO)Cc2ccccc2)nn1)OC,-8.0%[10 µM],3.0%[10 µM],.
CC(=O)c1cccc(N2Cc3ccccc3C2=NC(=O)CCl)c1,2.1%,?,-2.1%
CN(C1CCCCC1)S(=O)(=O)c1cccc(C(=O)OCC(=O)NC2CCCc3ccccc32)c1 (configuration not stated),9.9%,4.0%,1.2%
O=C(COC(=O)c1ccc(O)cc1O)c1ccc2c(c1)OCO2,7.08µM*,?,.
CC(c1ccc(F)cc1)n1c(-c2ccc3ccccc3n2)n[nH]c1=S (configuration not stated),0.891µM*,3.55µM*,-0.5%
NC(=O)NC(CC(=O)NCCCc1ccccc1)c1ccc(Cl)cc1 (configuration not stated),-3.2%,-2.1%,.
O=S(=O)(c1ccc(N2CCN(CCO)CC2)nc1)N1CCCCC1,13.1%,0.4%,1.9%
O=C(CCC(=O)c1cccs1)NCC(=O)Nc1ccc(F)c(F)c1F,-3.9%[10 µM],0.5%,0.8%
COc1ccc(C(C[N+](=O)[O-])C2(c3ccc(OC)c(OC)c3)C(=O)c3ccccc3C2=O)cc1 (configuration not stated),?,17.8µM*,-4.3%
Oc1ccc(Br)cc1-c1cc(-c2ccccc2)n[nH]1,1.26µM*,?,2.8%
Cc1cc(NC(=O)CSc2nnc(CNC(=O)c3cccc(C(F)(F)F)c3)o2)no1,-10.8%,2.2%,.
COc1ccc(CNc2nc(NCc3ccc(OC)cc3)c3ncn(C(C)C)c3n2)cc1,?,-23.7%,.
CC(C)(C)NC(=O)C(=O)N/N=C/c1cccs1,?,-6.6%,-5.1%
Cc1c(C(=O)C(=O)NCC2CCCO2)c2ccccc2n1C (configuration not stated),19.6%,4.4%,1.7%
CC(C)OCC(O)CN1CCNCC1 (configuration not stated),-16.5%,-5.4%,-1.0%
C#CCOc1c(Cl)cc(/C=C2/C(=O)ON=C2C)cc1OCC,25.8%,2.2%,.
COc1cc([N+](=O)[O-])c(OC)cc1SCc1n[nH]c(=S)n1-c1ccc(C)cc1,2.24µM*,-11.4%,.
Cc1cccc(Oc2nc(CN3CCOCC3)nc3sc4c(c23)CCCC4)c1,11.2µM*,?,-4.3%
COc1cccc(C2(O)CC(C(F)(F)F)=NN2C(=O)c2ccccn2)c1 (configuration not stated),1.58µM*,6.31µM*,-1.4%
CCn1c(=O)c(C(=O)Nc2ccccc2)c(O)c2ccccc21,18.2%,-2.8%,.
SMILES,RORgamma inh,Gal4-VP16 FLuc,Luc counter
NC(=O)c1ccccc1NC(=O)/C=C/c1ccccc1,-37.2%,-14.0%,?
CC1CCc2sc(NC(=S)NC(=O)c3ccccc3)c(C#N)c2C1 (configuration not stated),14.1µM*,?,0.0%
Cc1cc2nc(/C=C/c3nc4cc(C)c(C)cc4[nH]3)[nH]c2cc1C,1.4%,0.6%,.
Cn1cc(C(=O)[C@@H]2CCc3[nH]cnc3C2)c2ccccc21,0.7%,-5.6%,.
CN(C)c1ncc2nc(-c3ccc(F)cc3)c(=O)n(-c3ccccc3)c2n1,13.1%,-0.3%,.
CC(=O)Oc1ccc2c(C)cc(=O)oc2c1C(=O)c1ccccc1,19.3%,-18.0%,0.2%
C=CCC1(Cl)C(=O)C(Cl)=C(N2CCOCC2)C1(OC)OC (configuration not stated),10.8%,6.9%,.
Cc1ccc(CNC(=O)c2ccccc2SCC(=O)NCC2CCCCC2)cc1,41.2%,7.1%,.
CCCc1cc(NCc2ccccn2)n2nc(C)c(-c3ccccc3)c2n1,0.0891µM*,0.562µM*,.
Cc1ccc(/C=N/NC(=O)c2ccccn2)s1,?,22.4µM*,?
C/C(N)=C(/C#N)C(=O)CSc1nc2ccccc2c(=O)n1Cc1ccc(F)cc1,2.82µM*,3.55µM*,.
COc1cc(NC(=O)C2CCCO2)c(OC)cc1Cl (configuration not stated),3.2%,3.8%,-2.5%
Clc1ccc(Oc2ccccc2)c2ncccc12,5.5%,15.0%,.
